Measured values taken from PubChem BioAssay (EPA / NIEHS).
Results filed as inconclusive are left out. Activity calls are given as the source filed them. How the source made its calls: active means hit-call score of the fitted dose curve at least 0.9, where 1 is the maximum; inconclusive means response in the unintended direction; inactive means score below 0.9.

target: Oxysterols receptor LXR-alpha (Homo sapiens) (UniProt Q13133); assay: ATG_LXRa_TRANS: Attagene TRANS-FACTORIAL HepG2 Assay for human Liver X Receptor alpha (LXRa) (AID 2282980); conditions: HepG2 Attagene TRANS reporter, LXRa transactivation
Sequence (Q13133 whole entry, looked up, the tested form may be a part): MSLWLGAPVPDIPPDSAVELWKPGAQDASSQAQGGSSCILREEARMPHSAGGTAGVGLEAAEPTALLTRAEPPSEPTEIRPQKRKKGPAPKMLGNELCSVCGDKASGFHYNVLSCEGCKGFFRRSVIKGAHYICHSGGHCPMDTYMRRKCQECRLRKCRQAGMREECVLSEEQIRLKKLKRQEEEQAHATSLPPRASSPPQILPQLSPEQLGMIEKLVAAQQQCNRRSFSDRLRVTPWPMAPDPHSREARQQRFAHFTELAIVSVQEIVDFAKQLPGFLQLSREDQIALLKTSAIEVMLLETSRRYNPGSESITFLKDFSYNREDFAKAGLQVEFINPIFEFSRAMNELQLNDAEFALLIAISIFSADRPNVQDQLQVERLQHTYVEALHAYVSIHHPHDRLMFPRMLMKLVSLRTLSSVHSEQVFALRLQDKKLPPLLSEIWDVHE
Method in brief: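 HepG2 cells transiently transfected with GAL4-UAS reporter units for chimeric NR-Gal4 proteins, exposed to chemicals for 24 h. Reporter mRNA quantified by RT-PCR and capillary electrophoresis; gain of signal fitted relative to DMSO.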

outcome, inactive:
CCCNC(=O)NS(=O)(=O)c1ccc(Cl)cc1
COCC(C)N (configuration not stated)
COc1cc(C)ccc1C(C)C
CCCc1ccc(OC)cc1
C=C[Si](OC(C)=O)(OC(C)=O)OC(C)=O
COC=O
Cc1ccc(N/N=c2\c(=O)cc/c(=N/Nc3ccc(S(=O)(=O)O)cc3)c2=O)c(C)c1
C1CN(SSN2CCOCC2)CCO1
CCCOCCOCCOCCO
O=C1C(N(CO)C(=O)NCO)N(CO)C(=O)N1CO (configuration not stated)
CCCCCCCCc1ccc(Nc2ccc(CCCCCCCC)cc2)cc1
CC/C=C\CCOC(=O)CCCCC
O=c1n(CCO)c(=O)n(CCO)c(=O)n1CCO
O=CC1CC1
CO[Si](OC)(OC)c1ccccc1
C=CC(=O)NC(C)(C)CS(=O)(=O)O
O=C(O)C(c1ccc(Cl)cc1)c1ccc(Cl)cc1
CN1C(=O)N(C)C(O)C1O (configuration not stated)
[Cl][In]([Cl])[Cl]
S=C(NC1CCCCC1)NC1CCCCC1
OCCc1ccncc1
CC(=O)OCc1ccco1
CCC(C)C=O (configuration not stated)
CCOCC(=O)O

target: Oxysterols receptor LXR-beta (Homo sapiens) (UniProt P55055); assay: ATG_LXRb_TRANS: Attagene TRANS-FACTORIAL HepG2 Assay for human Liver X Receptor beta (LXRb) (AID 2282981); conditions: HepG2 Attagene TRANS GAL4-LXRb reporter, mRNA
Sequence (P55055 whole entry, looked up, the tested form may be a part): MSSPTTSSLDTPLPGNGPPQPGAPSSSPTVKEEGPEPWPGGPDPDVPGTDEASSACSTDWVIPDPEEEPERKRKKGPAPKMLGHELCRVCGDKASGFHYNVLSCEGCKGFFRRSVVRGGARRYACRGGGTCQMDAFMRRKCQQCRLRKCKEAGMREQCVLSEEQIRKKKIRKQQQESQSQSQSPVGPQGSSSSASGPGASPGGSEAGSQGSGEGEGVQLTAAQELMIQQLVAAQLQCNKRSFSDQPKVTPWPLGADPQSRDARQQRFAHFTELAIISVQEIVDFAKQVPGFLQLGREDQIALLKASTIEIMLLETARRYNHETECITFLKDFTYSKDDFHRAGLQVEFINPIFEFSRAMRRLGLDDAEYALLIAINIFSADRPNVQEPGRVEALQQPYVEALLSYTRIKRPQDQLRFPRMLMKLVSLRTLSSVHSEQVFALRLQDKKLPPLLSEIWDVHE
Method in brief: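 Cells: HepG2, transiently transfected with GAL4-UAS reporter units plus LXRb-Gal4 fusion. Treatment: 24 h. Detection: reporter mRNA by RT-PCR, 6-FAM labelling, HpaI digestion, capillary electrophoresis.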

outcome, inactive:
COC(=O)/C=C/C(C)=C\C=C\C(C)=C\C=C\C=C(C)\C=C\C=C(C)\C=C\C(=O)O
Cc1cc(C)c(C)c(C)c1
C=CC(=O)OCCOC(=O)C=C
C=C[Si](OC(C)=O)(OC(C)=O)OC(C)=O
O=C(O)c1cc2ccccc2nc1C(=O)O
CC(C)(C)c1ccc(OC(=O)c2ccccc2O)cc1
O=S(=O)(O)CC(O)CCl (configuration not stated)
O=c1c2ccccc2nnn1CCl
Cc1ccc(OC(=O)CC(C)C)cc1
CCCOCCOCCOCCO
N#CCc1ccc(Cl)cc1Cl
Cn1c(=O)[nH]c2ncn(C)c2c1=O
O=S1(=O)OC(c2ccc(O)cc2)(c2ccc(O)cc2)c2ccccc21
O=C1CCCCCN1SSN1CCCCCC1=O
CCCCCCCC(C)=O
NC(=O)N=NC(N)=O
Cc1oncc1C(=O)Nc1ccc(C(F)(F)F)cc1
CCOc1ccc(N)c([N+](=O)[O-])c1
